Data: PubChem BioAssay AID1851 (National Center for Advancing Translational Sciences (NCATS), 2009)
The campaign covered roughly 16,000 compounds. About 2,600 (16%) were called active. About 20% were inconclusive and are not listed. Only a sample is shown. Values without a mark were called inactive. Calls follow the shape of the dose curve; as a rule, active = well fitted curve in the direction sought with a large enough effect; inconclusive = small, poorly fitted or top-dose-only effect, or effect the other way; inactive = no such curve, though single readings can be large or run the other way.

These compounds were tested against Cytochrome P450 2D6 (Homo sapiens) (UniProt P10635) (assay: Cytochrome panel assay with activity outcomes). Conditions: recombinant CYP, pro-luciferin dealkylation, luminescence, p450-cyp2d6; series mostly up to 57.1 µM; activity, negative = inhibition: at the top concentration.
Sequence of Cytochrome P450 2D6 (Homo sapiens) (P10635 whole entry, looked up): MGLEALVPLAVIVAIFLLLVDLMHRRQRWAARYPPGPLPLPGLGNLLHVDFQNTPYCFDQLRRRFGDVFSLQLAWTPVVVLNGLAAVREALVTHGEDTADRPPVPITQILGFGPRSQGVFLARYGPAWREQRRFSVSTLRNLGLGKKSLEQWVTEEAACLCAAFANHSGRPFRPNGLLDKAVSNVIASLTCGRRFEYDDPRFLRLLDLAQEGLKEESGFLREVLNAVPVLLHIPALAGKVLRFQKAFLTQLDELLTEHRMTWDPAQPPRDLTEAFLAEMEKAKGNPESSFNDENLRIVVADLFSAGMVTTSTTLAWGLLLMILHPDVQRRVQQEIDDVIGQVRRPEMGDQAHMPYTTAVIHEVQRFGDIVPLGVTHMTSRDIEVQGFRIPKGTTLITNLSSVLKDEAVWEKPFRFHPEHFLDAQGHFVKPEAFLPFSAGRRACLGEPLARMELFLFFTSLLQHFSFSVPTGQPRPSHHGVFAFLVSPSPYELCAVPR
Description: The P450 gene superfamily is involved in the metabolism and clearance of xenobiotics. This assay used various human CYP P450 isozymes to measure the dealkylation of various pro-luciferin substrates to luciferin. The luciferin is then measured by luminescence after the addition of a luciferase detection reagent. Pro-luciferin substrate concentration in the assay was equal to its KM for its CYP P450 isozyme. Inhibitors and some substrates limit the production of luciferin, and decrease measured luminescence.
NCGC Assay Protocol Summary:
1, Reagent, 2 uL, Isozyme and Pro-Luciferin
2, Library compounds, 23 nl, 40 uM to 0.24 nM dilution series
3, Controls, 23 nl, Isozyme specific inhibitor
4, Reagent, 2 uL, NADPH regeneration solution
5, Incubation time, 60 min, Isozyme specific temperature
6, Reagent, 4ul, Detection reagent
7, Incubation time, 20 min, Isozyme specific temperature
8, Detection, 1 sec, ViewLux luminescent read
The luciferase-based P450-GloTM Screening Systems were obtained from Promega (Madison, WI) for CYP 1A2 (V9770), CYP 2C9 (V9790), CYP2 C19 (V9880), CYP 2D6 (V9890), and CYP 3A4 Luciferin-PPXE (V9910) and were adapted for 1,536-well microplates and an automated protocol. The control compounds furafylline for 1A2 (F124), sulfaphenazole for CYP 2C9 (S0758), ketoconazole for CYP 2C19 (K1003), quinidine for 2D6 (Q3625), and ketoconazole for 3A4 (K1003) were purchased from Sigma Aldrich (St. Louis, MO). Recombinant P450 enzymes were obtained from baculovirus constructs expressed in insect cells (BD/Gentest).
Medium-binding white solid Kalypsys plates used. Mixtures kept on ice. 1A2: 10 nM 1A2, 100 uM Luc-ME, 100 mM KPO4; 2C9: 10 nM 2C9, 100 uM Luc-H, 25 mM KPO4; 2C19: 5 nM 2C19, 10 uM Luc-H EGE, 50 mM KPO4; 2D6: 5 nM 2D6, 30 uM Luc-ME EGE, 100 mM KPO4; 3A4: 10 nM, 25 uM Luc-PPXE. All amounts are reflected in their final concentration, working concentration is 2x.
NADPH regeneration solution: 1.3 mM NADP+, 3.3 mM glucose-6-phosphate, 3.3 mM MgCl2, 0.4 U/mL glucose-6-phosphate dehydrogenase for all isozymes, 200 mM KPO4 for 3A4. Mixture prepared at RT but kept on ice during automated run.
RT incubation in auxilliary plate hotel for 1A2, 2D6, and 3A4; 37C for 2C9 and 2C19.
Keywords: P450, CYP1A2, CYP2C19, CYP2C9, CYP2D6, CYP3A4, Luciferase, MLSMR, MLSCN, NIH Roadmap, qHTS, NCGC
% is scaled to controls: 0 for no effect and ±100 for the full control effect.

| SMILES | activity, negative = inhibition | AC50 |
| --- | --- | --- |
| Cc1ccc(C2C(=O)N(C3CCCC3)CC(=O)N2CC2COc3ccccc3O2)cc1 (stereo not given) | -17.2% | – |
| c1ccc2c(CN3CCN(Cc4c[nH]c5ccccc45)CC3)c[nH]c2c1 | – | 2.51 µM (active) |
| Cc1ccc(N=Nc2c(N)[nH]n3c(=O)c4c(nc23)CCCC4)cc1 | -22% | – |
| COCCn1c(=O)c(-c2cc(F)cc(F)c2)nc2cncnc21 | -1.08% | – |
| Cc1cccc(OC2(c3ccccc3)OC(=O)c3ccccc32)c1C (stereo not given) | -6.72% | – |
| CCCCCOc1ccc(C(=O)NCC2(c3ccccc3)CCOCC2)cc1 | – | 17.8 µM (active) |
| CCOC(=O)N1CCN(C(=O)CN(C)S(=O)(=O)c2ccc3c(c2)C(C)(C)C(=O)N3C)CC1 | 20.2% | – |
| COC(=O)C/C=C1\c2ccccc2[C@H](OC)[C@H]1C | 5.25% [at 11.4 µM] | – |
| Cc1nc2cnc(Oc3cccc(Cl)c3)nc2n(C2CC2)c1=O | -1.54% | – |
| O=C1NC(c2ccc(Br)cc2)Nc2sc3c(c21)CCC3 (stereo not given) | -19.6% | – |
| Cc1cccc(CNc2ncnc3ccc(-c4cccc(C#N)c4)cc23)c1 | -17.4% | – |
| Oc1c(Br)cc(CN(Cc2cc(Br)c(O)c(Br)c2)C2CCCCC2)cc1Br | – | 2.51 µM (active) |
| C[C@@](N)(C(=O)O)c1ccc(S(=O)(=O)O)cc1 | -0.825% | – |
| CN1CCN(CCc2ccc(Cl)c(Cl)c2)CC1 | – | 12.6 µM (active) |
| CCCNC(=O)N1CCC(C(=O)c2ccc(F)cc2)CC1 | -24.1% | – |
| COc1ccc(CCNc2nc(-c3cccnc3)cs2)cc1OC | – | 7.08 µM (active) |
| O=c1c2ccccc2nc(SCc2ccccc2Cl)n1Cc1ccccc1 | -13.8% | – |
| Cc1cc(N)n(-c2ccccc2)n1 | 9.11% | – |
| CCNC(=S)NNC(=O)Cc1ccccc1 | 9.05% | – |
| CC1CCN(CCOc2cc(Cl)ccc2Cl)CC1 | – | 0.447 µM (active) |
| CCCC1C(=O)N(c2ccccc2)C1c1ccccc1 (stereo not given) | 3.57% | – |
| COc1ncc2nc(CCc3ccccc3)c(=O)n(-c3ccccc3)c2n1 | -10.4% | – |
| COC(=O)[C@H]1C[C@@H]1[C@H](NC(=O)c1cccnc1)c1ccccc1 | -3.67% | – |
| CN1CCN(c2ncc3nc(-c4cccc(C#N)c4)c(=O)n(C)c3n2)CC1 | -2% | – |
| Cc1cc(C(=O)N/N=C/c2cccc([N+](=O)[O-])c2)c(C)o1 | -11.5% | – |

| SMILES | activity, negative = inhibition | AC50 |
| --- | --- | --- |
| Cc1ccc2nc(CC(=O)c3ccc4ccccc4c3)c(=O)[nH]c2c1 | -4.59% [at 11.4 µM] | – |
| Cc1cc(=O)oc2cc(O)c(CN(C)CC(=O)O)cc12 | -1.55% [at 11.4 µM] | – |
| Cc1cc(O)c(/C=N/Nc2cccc(Cl)c2)c(=O)o1 | – | 0.158 µM (active) |
| C[C@@]12CC3CC(N)(C1)C[C@@](C)(C3)C2 | -15.5% [at 25.6 µM] | – |
| COc1cccc(-c2nc(N(C)Cc3ccco3)c3ccccc3n2)c1 | – | 5.01 µM (active) |
| Cc1ccc(S(=O)(=O)N[C@H](C(=O)Oc2ccc3c(C(F)(F)F)cc(=O)oc3c2)c2ccccc2)cc1 | -6.64% | – |
| CC(C)(C)c1ccc(OCC(=O)N/N=C/c2cc(Br)ccc2OC(=O)c2ccco2)cc1 | 28.3% | – |
| COc1ccc2cc(C(=O)Nc3ccc(F)cc3)sc(=O)c2c1OC | -20.8% | – |
| CCCN=C(N)NCCC[C@H](N)C(=O)O | – | 7.94 µM (active) |
| CCCc1cc(=O)oc2cc(OCC(=O)N3CCc4ccccc43)ccc12 | 4.28% | – |
| COCCN1C(=O)c2ccccc2C(C(=O)Nc2ccc3c(c2)OCCO3)C1c1ccc(F)cc1 (stereo not given) | -15.1% | – |
| CCN(CC)C(=O)CSc1nnc(-c2ccco2)n1N | -28.2% | – |
| COc1ccc(NC(=O)N2CC3(CCN(C(=O)c4c(C)noc4C)CC3)C2)cc1 | -3.71% | – |
| CC[C@H]1C2=C3C(CC[C@H]4C(OCc5ccc(F)cc5C(F)(F)F)OC[C@](C)([C@@H]34)N(C(=O)OC(C)(C)C)C2)C2COC(=O)OCC21 (stereo not given in full) | -12.1% | – |
| CCOC(=O)Cc1c(C)nc2c(C#N)c[nH]n2c1=O | 0.121% | – |
| Cn1c(=O)n(C)c2cc(/C=N/NC(=O)c3ccc(Cl)cc3Cl)ccc21 | 11.9% | – |
| Cc1ccc(C(=O)COC(=O)c2ccccc2N2C(=O)C3C4CCC(C4)C3C2=O)cc1C (stereo not given) | -11.3% | – |
| C=CCn1c(=O)c2c(nc(Br)n2Cc2ccccc2Cl)n(C)c1=O | – | inactive |
| CCS(=O)(=O)N1CCN(c2c(Cl)cccc2[N+](=O)[O-])CC1 | -25.5% | – |
| COc1ccc(Cc2nnc(NC(=O)c3ccco3)s2)cc1 | 6.69% | – |
| Cc1cc(C)cc(OCC(=O)Nc2ccc3c4c(cccc24)CC3)c1 | 2.78% | – |
| Cc1nnsc1SCC(=O)O | 16.2% | – |
| CCn1c(C)nc2cc(C(=O)NNS(=O)(=O)c3ccccc3F)ccc21 | -5.81% | – |
| CCc1ccccc1NC(=S)NCc1ccc2c(c1)OCO2 | – | 1.26 µM (active) |
| NS(=O)(=O)c1cc(C(=O)O)c(O)c2ccccc12 | 0.979% [at 11.4 µM] | – |
